In general, AC50 refers to the concentration at which the activity in the assay is half-maximal.

The source made the active and inactive calls. How the source made its calls: active means hit-call score of the fitted dose curve at least 0.9, where 1 is the maximum; inactive means score below 0.9.

Sequence of rat CYP2A1, Cyp2a1 (gene 24894) (P11711 whole entry, looked up): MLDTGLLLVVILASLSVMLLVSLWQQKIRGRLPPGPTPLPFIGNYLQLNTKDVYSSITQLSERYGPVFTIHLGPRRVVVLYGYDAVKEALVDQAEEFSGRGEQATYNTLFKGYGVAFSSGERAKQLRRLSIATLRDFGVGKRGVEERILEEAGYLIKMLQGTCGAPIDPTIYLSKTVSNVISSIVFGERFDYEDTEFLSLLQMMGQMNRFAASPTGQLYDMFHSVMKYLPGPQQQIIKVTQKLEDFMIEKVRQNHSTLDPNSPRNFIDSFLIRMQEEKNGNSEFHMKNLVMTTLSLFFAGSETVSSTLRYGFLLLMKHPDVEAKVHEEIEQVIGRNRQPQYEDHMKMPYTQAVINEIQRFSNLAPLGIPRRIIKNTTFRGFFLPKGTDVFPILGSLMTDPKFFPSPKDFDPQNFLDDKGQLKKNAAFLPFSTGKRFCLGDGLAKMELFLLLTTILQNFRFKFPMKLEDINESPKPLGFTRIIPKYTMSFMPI

In this assay the target is rat CYP2A1, Cyp2a1 (gene 24894) (UniProt P11711). The assay can be described thus: NVS_ADME_rCYP2A1: NovaScreen (NVS) CYP450-related Enzyme Activity (ADME) Assay for rat CYP2A1 (AID 2283114). As for the experimental part:
NVS_ADME_rCYP2A1 is a biochemical, single-readout assay that uses extracted gene-proteins in a cell-free assay. Measurements were taken 0.75 hour after chemical dosing in a 96-well plate.NVS_ADME_rCYP2A1 is one of one assay component(s) measured or calculated from the NVS_ADME_rCYP2A1 assay. It is designed to make measurements of enzyme activity, a form of enzyme reporter, as detected with fluorescence intensity signals by Fluorescence technology.Data from the assay component NVS_ADME_rCYP2A1 was analyzed into 1 assay endpoint. This assay endpoint, NVS_ADME_rCYP2A1, was analyzed in the positive analysis fitting direction relative to Acetonitrile as the negative control and baseline of activity. Using a type of enzyme reporter, loss-of-signal activity can be used to understand changes in the enzymatic activity as they relate to the gene Cyp2a1. Furthermore, this assay endpoint can be referred to as a primary readout, because this assay has produced multiple assay endpoints where this one serves a enzymatic activity function. To generalize the intended target to other relatable targets, this assay endpoint is annotated to the cyp intended target family, where the subfamily is xenobiotic metabolism.
Binding assays used specific radioligands (tritiated, iodinated) with non-radioactive competitive displacement ligands in agonist or antagonist protocols (as indicated) and various reference compounds and inhibitors to titrate specific binding to receptors and transporters. Most enzyme assays (CYPs, kinases, phosphatases, proteases, HDACs) used recombinant protein and specific substrates (fluorescence mostly, some colorimetric and radioactive) and inhibitors, followed by a biochemical separation of substrate and product. All assays for the biochemical HTS were initially run in duplicate at a single concentration (10 uM for CYP450 assays and 25 uM for all others). Assay-chemical combinations meeting a pre-defined threshold (e.g., 30% inhibition and other criteria defined below) were then run in singleton concentration-response format with maximum concentration of 20 uM for CYPs and 50 uM for all others. Each assay was run with positive and negative controls, and concurrent controls on every plate. The follow-up (secondary) screen tested active chemical-pairs in concentration series, as well as a few additional assays not tested in the primary screen, some selected negative inactives, and several cases re-run in the concentration series for confirmatory purposes.
For `CCOP(=S)(OCC)SCn1c(=O)oc2cc(Cl)ccc21`, the AC50 was 3.22 µM (active).

For `CCOC(=O)C(Cl)Cc1cc(-n2nc(C)n(C(F)F)c2=O)c(F)cc1Cl` (stereo not drawn), the result was inactive.

For `COC(=O)c1ccccc1C(=O)OC`, the result was inactive.

Consider `CCCN(CCC)c1c([N+](=O)[O-])cc(S(N)(=O)=O)cc1[N+](=O)[O-]`, for which the AC50 was 2.62 µM (active).

As to `Cc1ccc(-c2c(Cl)nc(C#N)n2S(=O)(=O)N(C)C)cc1`, the AC50 is 7.38 µM (active).

`CCOC(=O)CC(SP(=S)(OC)OC)C(=O)OCC` (stereo not drawn): the AC50 is 5.52 µM (active).

For the molecule `N#CC(CCc1ccc(Cl)cc1)(Cn1cncn1)c1ccccc1` (stereo not drawn), the result was inactive.

Take `CO/C=C(/C(=O)OC)c1ccccc1Oc1cc(Oc2ccccc2C#N)ncn1`: the AC50 is 3.83 µM (active).

Consider `OC(c1ccc(Cl)cc1)(c1cncnc1)c1ccccc1Cl` (stereo not drawn), for which the AC50 is 4.33 µM (active).

Regarding `CC1COC(Cn2cncn2)(c2ccc(Oc3ccc(Cl)cc3)cc2Cl)O1` (stereo not drawn), the AC50 was 0.14 µM (active).

With `CC1=C(C(=O)Nc2ccccc2)SCCO1`, the AC50 was 6.72 µM (active).

As for `CN(C)C(=S)SSC(=S)N(C)C`, the AC50 was 2.83 µM (active).

`COc1ccc(C(c2ccc(OC)cc2)C(Cl)(Cl)Cl)cc1`: the outcome was inactive.

(Values after PubChem BioAssay (EPA / NIEHS).)
